Test results taken from PubChem BioAssay (Tox21).
Records with an inconclusive call do not appear. A call without a number means that no potency is given here. Active and inactive are the calls of the source. Calls follow the shape of the full dose curve.

Assay: qHTS assay to identify small molecule agonists of the progesterone receptor (PR) signaling pathway - cell viability counter screen (AID 1346799); also: nearly all actives have a fitted effect of over 45% in size
Settings: PR-UAS-bla HEK293T viability, CellTiter-Glo luminescence, 16 h; series mostly up to 92.4 µM
Description: National Center for Advancing Translational Sciences [NCATS]
NIH Chemical Genomics Center [NCGC]
U.S. Environmental Protection Agency [EPA]
National Institutes of Environmental Health Sciences [NIEHS]
National Toxicology Program [NTP]
U.S. Food and Drug Administration [FDA]
Progesterone receptor (PR), a nuclear hormone receptor, plays an important role in development, metabolic homeostasis and reproduction. It is activated by the steroid hormone progesterone. Endocrine disrupting chemicals (EDCs) and their interactions with steroid hormone receptors like PR causes disruption of normal endocrine function. To identify the compounds that stimulate PR signaling, a PR-UAS-bla GripTite cell line i.e. PR-UAS-bla HEK293T (Invitrogen, Carlsbad, CA, USA) containing a beta-lactamase reporter gene under the control of an UAS response element was used to screen Tox21 10K compound library. The cytotoxicity of the Tox21 compound library against the PR-bla cell line was tested in parallel by measuring the cell viability using CellTiter-Glo assay in the same wells.
Tox21 Assay Protocol Summary:
PR-UAS-bla HEK293T cells were dispensed at 3,000 cells/5 uL of assay medium containing 2% charcoal stripped FBS per well into black wall/clear-bottom 1536-well plates using a Multidrop Combi (ThermoFisher Scientific, Waltham, MA) dispenser. After the assay plates were incubated at a 37C and 5% CO2 for 6 hr, 23 nL of compounds dissolved in DMSO, positive controls or DMSO only was transferred to the assay plate by a Pintool station (Kalypsys, San Diego, CA). The plates were incubated at 37C and 5% CO2 for 16 hr. Then 1 uL of LiveBLAzer B/G FRET substrate was added using a Flying Reagent Dispenser (FRD, Aurora Discovery, San Diego, CA), the plates were incubated at room temperature for 2 hours, and fluorescence intensity was measured by an Envision plate reader (PerkinElmer, Shelton, CT). For cell viability readout that measures cytotoxicity, 4 uL/well of CellTiter-Glo reagent was added into the assay plates using a FRD. After 30 min incubation at room temperature, the luminescence intensity in the plates was measured using a ViewLux (PerkinElmer) plate reader.
Potency is read from the fitted curve at half-maximal effect.

SMILES	Potency	activity change, negative = cytotoxicity
CC1=C(/C=C/C(C)=C/C=C/C(C)=C\C(=O)O)C(C)(C)CCC1	inactive	
Cc1cccc2c1ccc1ccccc12	inactive	
Oc1cccc2c(O)cccc12	inactive	
COC(=O)c1ccc([N+](=O)[O-])cc1	inactive	
Clc1cccc(Cl)n1	inactive	
CO[Si](OC)(c1ccccc1)c1ccccc1	inactive	
CC(C)(C)c1cc(CCC(=O)OCCSCCOC(=O)CCc2cc(C(C)(C)C)c(O)c(C(C)(C)C)c2)cc(C(C)(C)C)c1O	inactive	
CCOC(=O)[C@H](C)O	inactive	
c1ccc(-c2nc3ccccc3[nH]2)cc1	inactive	
NCc1cccc(C2CCN(C(=O)c3ccc(C#Cc4ccccc4F)o3)CC2)c1	61.1 µM (active)	
O=[N+]([O-])c1ccc(CO)cc1	inactive	
NC(=O)c1ccccc1Cl	inactive	
O=C1OCc2ccccc21	inactive	
CC(C)c1ccc2sc3ccccc3c(=O)c2c1	inactive	
CCOC=C(C(=O)OCC)C(=O)OCC	inactive	
SC1CCCCC1	inactive	
NCc1ccco1	inactive	
CSc1ccc(O)cc1C	inactive	
Cc1ccc2nc(-c3ccc(N)cc3)sc2c1S(=O)(=O)O	inactive	
CCOC(=O)C1=NN(c2ccc(Cl)cc2Cl)C(C)(C(=O)OCC)C1 (stereo not given)	inactive	

SMILES	Potency	activity change, negative = cytotoxicity
c1ccc2cc3c4ccccc4c4ccccc4c3cc2c1	inactive	
CCC1(C)C(=O)N(Cl)C(=O)N1Cl (stereo not given)	inactive	
COc1c(Br)cc(Br)c(C)c1Br	inactive	
C=C[Si](C)(C)Cl		-13.4% [at 8.39 µM] (inactive)
CC1CCC(C(C)(C)O)CC1 (stereo not given)	inactive	
CC(Cc1ccc(O)c(O)c1)C(C)Cc1ccc(O)c(O)c1 (stereo not given)	inactive	
C=Cc1ccncc1	inactive	
O=C1c2ccccc2C(=O)c2c(Cl)cccc21	inactive	
Cc1ccc(C2OC[C@@H]3OC(c4ccc(C)cc4)O[C@H]([C@H](O)CO)[C@@H]3O2)cc1 (stereo not given in full)	inactive	
O=C(NCc1ncc(C(F)(F)F)cc1Cl)c1c(Cl)cccc1Cl	inactive	
C=C1CC[C@H]2O[C@]2(C)CC[C@@H]2[C@@H]1CC2(C)C	inactive	
C=C(C)CCO	inactive	
Oc1ccc(C2(c3ccc(O)c(C4CCCCC4)c3)CCCCC2)cc1C1CCCCC1	27.3 µM (active)	
C=COCCCC	inactive	
c1ccc(-c2ccc(C(c3ccccc3)n3ccnc3)cc2)cc1 (stereo not given)	16.8 µM (active)	
C/C(=N\[Si](C)(C)C)O[Si](C)(C)C	inactive	
CN[C@H]1CC[C@@H](c2ccc(Cl)c(Cl)c2)c2ccc(S(N)(=O)=O)cc21	48.6 µM (active)	
CCc1c(C)cc(N)c(CC)c1N	inactive	
CCCCCCCCSCc1cc(C)c(O)c(CSCCCCCCCC)c1	inactive	
CC(c1cc(C(C)(C)C)cc(C(C)(C)C)c1O)c1cc(C(C)(C)C)cc(C(C)(C)C)c1O	inactive	
